Sampled rows, rich in hits. Any-hit rate of the full collection: about 11%.
NIH3T3 tox – NIH 3T3 cell cytotoxicity | NIH 3T3 viability, CellTiter-Glo ATP luminescence, 48-72 h | Potency, µM (highest dose often 96.7 µM), inactives show at the top dose activity change, negative = cytotoxicity, usual class: inhibitors | 94,000 tested, 4.3% active; note: % is set by controls: 0 for no effect and ±100 for the full control effect; nearly all actives have a fitted effect of over 55% in size
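Cytotoxicity is measured as loss of cellular ATP: NIH 3T3 cells (400/well) are exposed to compound for 48 or 72 hr at 37 °C, then CellTiter-Glo luminescence is imaged after 10 min at room temperature.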
FLuc inh-1 – blocks purified firefly luciferase enzyme activity. purified P. pyralis luciferase, luminescence, biochemical. Potency, µM (highest dose often 115 µM), usual class: inhibitors. 76,000 tested, 2.5% active. AID 1347043; note: % is set by controls: 0 for no effect and ±100 for the full control effect; nearly all actives have a fitted effect of over 65% in size
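Cell-free enzyme assay, 10nM P. pyralis luciferase, luciferin and ATP each at 10uM. Inhibition profiled over a 6-point titration, read as luminescence.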
HEK293 tox – kills HEK 293 cells | 94,000 tested, 6.6% active | HEK 293 viability, ATP luminescence (CellTiter-Glo), 48-72 h | Potency, µM (highest dose often 115 µM), inactives show top-dose activity change, negative = cytotoxicity, actives largely listed as inhibitors; note: % is set by controls: 0 for no effect and ±100 for the full control effect; nearly all actives have a fitted effect of over 60% in size
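Cytotoxicity was scored by loss of ATP-coupled luminescence (CellTiter-Glo) in HEK 293 cells. Compound treatment ran 48 or 72 hr at 37 degree Celsius, 5% CO2, 95% humidity.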
hNpr1 antagonist – blocks ANP-stimulated signaling of human Npr1 receptor; P16066; 76,000 tested, 1.6% active; HEK293 hNpr1 GloSensor cGMP, ANP-stimulated luminescence; Potency, µM (top dose mostly 46.3 µM), without a hit: top-dose activity change, negative = inhibition, actives largely listed as inhibitors; AID 1347048; calls by dose curve; note: % is set by controls: 0 for no effect and ±100 for the full control effect; nearly all actives have a fitted effect of over 60% in size
Target sequence (P16066 whole entry, looked up): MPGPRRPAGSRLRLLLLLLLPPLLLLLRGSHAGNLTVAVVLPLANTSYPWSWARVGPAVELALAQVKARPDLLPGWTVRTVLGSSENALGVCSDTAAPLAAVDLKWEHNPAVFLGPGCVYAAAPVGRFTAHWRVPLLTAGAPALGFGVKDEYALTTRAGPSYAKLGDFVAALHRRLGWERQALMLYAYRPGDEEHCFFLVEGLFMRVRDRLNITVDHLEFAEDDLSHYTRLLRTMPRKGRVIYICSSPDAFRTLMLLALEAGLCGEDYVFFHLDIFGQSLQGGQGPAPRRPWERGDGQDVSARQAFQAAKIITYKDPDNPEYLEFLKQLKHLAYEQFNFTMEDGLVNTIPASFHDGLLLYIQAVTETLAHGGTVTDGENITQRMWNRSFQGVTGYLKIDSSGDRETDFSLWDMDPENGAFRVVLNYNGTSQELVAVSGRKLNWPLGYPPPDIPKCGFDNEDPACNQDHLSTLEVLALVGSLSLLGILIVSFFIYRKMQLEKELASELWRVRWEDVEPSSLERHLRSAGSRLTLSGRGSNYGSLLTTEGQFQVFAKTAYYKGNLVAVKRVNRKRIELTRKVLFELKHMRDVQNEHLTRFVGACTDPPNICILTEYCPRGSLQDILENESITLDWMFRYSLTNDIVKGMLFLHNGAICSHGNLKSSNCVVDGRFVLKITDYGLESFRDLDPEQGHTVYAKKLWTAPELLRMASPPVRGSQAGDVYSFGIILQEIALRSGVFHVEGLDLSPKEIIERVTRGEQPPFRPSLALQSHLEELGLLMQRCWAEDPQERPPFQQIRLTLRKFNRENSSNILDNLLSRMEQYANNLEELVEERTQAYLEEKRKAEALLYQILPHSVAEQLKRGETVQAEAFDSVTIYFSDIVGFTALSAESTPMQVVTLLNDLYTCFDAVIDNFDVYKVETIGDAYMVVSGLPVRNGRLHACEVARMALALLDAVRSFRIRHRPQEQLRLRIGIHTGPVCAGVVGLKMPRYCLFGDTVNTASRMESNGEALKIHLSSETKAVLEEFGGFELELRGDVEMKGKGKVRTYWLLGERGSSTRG
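HEK293 cells stably expressing human Npr1 and cGMP GloSensor pGS-40F, loaded 2 h with 2% GloSensor reagent, given compound 30 min at room temperature. Luminescence read before and 20 min after 0.1 nM hNppA.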
FLuc SDR -ATP – binders stabilizing firefly luciferase, without ATP; shares compounds with FLuc inh-1; Purified FLuc-C-HiBiT, Nano-Glo HiBiT luminescence, no ATP; Potency, µM (titrated, usually from 32.7 µM), inactives show at the top dose activation (signal gain), hits mostly activators; 1,300 tested, 7.8% active; AID 1963318; note: nearly all actives have a fitted effect of over 55% in size
FLuc SDR ATP – stabilizes firefly luciferase with ATP present; AID 1963319; 1,300 tested, 8.7% active; purified FLuc-C-HiBiT + ATP, HiBiT complementation luminescence; shares compounds with FLuc inh-1; Potency, µM (highest dose often 32.7 µM), for the others: at the top dose activation (gain of signal), hits mostly activators;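 note: signal reports ligand binding via conformational change of the enzyme rather than luciferase catalysis; % of control where 0% means no effect; nearly all actives have a fitted effect of over 55% in size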
FLuc inh-2 – blocks firefly luciferase enzymatic activity | shares compounds with FLuc inh-1 | purified FLuc-C-HiBiT enzyme, luciferin luminescence | Potency, µM (doses to about 32.7 µM), inactives show top-dose activity change, negative = inhibition, most hits filed as inhibitors | 1,300 tested, 42% active; note: % is set by controls: 0 for no effect and ±100 for the full control effect; nearly all actives have a fitted effect of over 70% in size
* hit, by the source's call; [ ] = another dose, or the depositor's remark. Unless noted, calls come from the whole dose curve; as a rule, active = well fitted curve in the direction sought with a large enough effect; inconclusive = small, poorly fitted or top-dose-only effect, or another doubt; inactive = no such curve, though single readings can be large; an effect the other way counts as inactive or inconclusive. Potency is the fitted concentration of half-maximal effect.

CN(C)C1CCN(c2ccc(-c3nc(CCCc4ccccc4)no3)cn2)CC1 was read as NIH3T3 tox 35.5µM*, FLuc inh-1 5.62µM*, HEK293 tox 28.2µM*, hNpr1 antagonist -15.1%, FLuc SDR -ATP 10.7%, FLuc SDR ATP 12.9% and FLuc inh-2 -17.2%.
`CC(=O)Nc1cccc(-c2cccc(CCOc3cnc4c(ccn4CC(=O)O)c3)c2)c1` gave FLuc SDR -ATP inconclusive, FLuc SDR ATP inconclusive and FLuc inh-2 16.1µM*.
Screening CCc1cccc(-n2nnc(-c3nsc(NC(=O)c4cccs4)n3)c2C)c1 returned FLuc SDR -ATP 13.3%, FLuc SDR ATP 14.4% and FLuc inh-2 -18.6%.
N#Cc1cccc(-c2c(C(=O)N3CCOCC3)nc3sccn23)c1 was read as NIH3T3 tox -7.0% and HEK293 tox inactive.
Screening Cc1cnc(-c2ccccc2)n1CCNC(=O)C1CCCCC1 returned NIH3T3 tox -21.5% and HEK293 tox -22.7%.
For Cc1nn(-c2ccc(C(C)C)cc2)c(C)c1[C@@H]1C=C[C@@H](NC(=O)COCC(=O)O)C1 the results were NIH3T3 tox inconclusive, FLuc inh-1 35.5µM*, HEK293 tox -18.7%[172 µM], hNpr1 antagonist 1.3%[70.6 µM], FLuc SDR -ATP 16.9%[49.3 µM], FLuc SDR ATP 13.1%[49.3 µM] and FLuc inh-2 inconclusive.
Screening CC(C)NC(=O)N(C1CC1)C1CCOC2(CCN(C(=O)C3CC3)CC2)C1 (centres undefined) returned NIH3T3 tox -10.3% and HEK293 tox -1.4%.
Screening O=C(Nc1ccc(-c2nc3ccccc3s2)cc1)c1c(F)c(F)c(F)c(F)c1F returned FLuc SDR -ATP 13.2%, FLuc SDR ATP 9.8% and FLuc inh-2 4.8%.
For COc1cccc(Nc2ccc(CN3CCC(C)(NC(C)=O)C3)cc2)c1 (centres undefined) the results were NIH3T3 tox 89.1µM*, FLuc inh-1 3.98µM*, HEK293 tox inconclusive, hNpr1 antagonist inconclusive, FLuc SDR -ATP 9.8%[49.3 µM], FLuc SDR ATP 13.6%[49.3 µM] and FLuc inh-2 inconclusive.
For O=C(C1CCC(N2Cc3cccn3C2=O)CC1)C1CCN(C(=O)c2ccccc2)CC1 (centres undefined) the results were NIH3T3 tox -19.2% and HEK293 tox inconclusive.
Screening Fc1ccc(Cc2cn3cc(-c4ccccc4)nc3s2)cc1 returned FLuc SDR -ATP inconclusive, FLuc SDR ATP inconclusive and FLuc inh-2 0.442µM*.
`Cc1ccc(-c2nc3ccccc3s2)cc1NC(=O)COc1ccccc1` gave FLuc SDR -ATP 13.3%, FLuc SDR ATP 8.4% and FLuc inh-2 -9.3%.
Screening COc1cccc(-c2noc(Nc3ccc(OC)c(OC)c3)n2)c1 returned NIH3T3 tox inconclusive, FLuc inh-1 2µM*, HEK293 tox inconclusive, hNpr1 antagonist inconclusive, FLuc SDR -ATP inconclusive, FLuc SDR ATP 18.6% and FLuc inh-2 3.94µM*.
`CCNc1cc(N2CCC(CCC(=O)Nc3ccc4c(c3)OCCO4)CC2)ncn1` gave NIH3T3 tox inconclusive, FLuc inh-1 7.94µM*, HEK293 tox inconclusive, hNpr1 antagonist -28.4%, FLuc SDR -ATP 17.9%, FLuc SDR ATP 19.3% and FLuc inh-2 inconclusive.
CCCn1nc(C)c(-c2cc(C(=O)N3CCCC(Cc4nncn4Cc4ccccc4)C3)[nH]n2)c1C (centres undefined) was read as NIH3T3 tox inactive, FLuc inh-1 inactive, HEK293 tox inactive and hNpr1 antagonist -4.6%.
Screening COCCNC(=O)C1CCN(c2nccc(Nc3ccccc3F)n2)CC1 returned NIH3T3 tox inconclusive and HEK293 tox 4.8%.
COc1ccccc1OCCNC(=O)CC1=C2CCCCC2N(Cc2ccccc2)C1=O (centres undefined) was read as NIH3T3 tox -20.4%, FLuc inh-1 inactive, HEK293 tox inconclusive and hNpr1 antagonist 1.6%.
O=C(NCC(=O)N1CCC(c2ccccc2)CC1)c1ccc(-c2cnc3ccccc3c2)cc1 was read as NIH3T3 tox -12.4% and HEK293 tox -2.5%.
For CC(=O)NC1(C)CCN(Cc2cccc(-c3ccc4ccccc4c3)c2)C1 (centres undefined) the results were NIH3T3 tox 28.2µM*, FLuc inh-1 1.78µM*, HEK293 tox 35.5µM*, hNpr1 antagonist inconclusive, FLuc SDR -ATP 12.2%[49.3 µM], FLuc SDR ATP inconclusive and FLuc inh-2 11.4µM*.
Screening Cc1cc(C)c(CNC(=O)c2nc(-c3ccccc3)cc3[nH]ccc23)c(=O)[nH]1 returned NIH3T3 tox inconclusive, FLuc inh-1 inactive, HEK293 tox inconclusive and hNpr1 antagonist -0.6%[70.6 µM].
O=C(NCc1ccc(C(F)(F)F)cc1)C1CN(C2CCCC2)C(=O)N1 (centres undefined) was read as NIH3T3 tox -16.0% and HEK293 tox inconclusive.
Screening O=C(C1CCCC1)N1CCN(CCCn2nc3n(c2=O)CCCC3)CC1 returned NIH3T3 tox -21.1% and HEK293 tox -11.8%.
For O=C(NCc1ccnc2[nH]ccc12)c1cccc(Br)c1 the results were NIH3T3 tox -13.6%[138 µM], FLuc inh-1 inconclusive, HEK293 tox -2.2%[172 µM] and hNpr1 antagonist 7.4%[70.6 µM].
COC(=O)CNC(=O)c1ccc2nnc(-c3ccc(C(F)(F)F)cc3)n2c1 was read as NIH3T3 tox -19.0% and HEK293 tox -10.0%.
For COc1ccc(-c2nc3ccccc3s2)cc1NC(=O)c1ccc(C#N)cc1F the results were FLuc SDR -ATP 12.5%, FLuc SDR ATP 9.0% and FLuc inh-2 -0.8%.
`CO[C@H]1C(=O)N(C(C)C)[C@H]1C1CCN(Cc2ccc(C)s2)CC1` gave NIH3T3 tox inactive, FLuc inh-1 inactive, HEK293 tox inactive and hNpr1 antagonist 1.5%.
Screening CC(C)CNC(=O)c1ccc2nnc(-c3cccnc3)n2c1 returned NIH3T3 tox -9.2%[138 µM] and HEK293 tox 4.0%[172 µM].
`CCc1ccccc1Nc1nc(-c2cccc(OC)c2OC)no1` gave NIH3T3 tox inconclusive, FLuc inh-1 14.1µM*, HEK293 tox inconclusive, hNpr1 antagonist -19.8%, FLuc SDR -ATP 21.1%, FLuc SDR ATP 13.5% and FLuc inh-2 inconclusive.
`COc1ccc(Br)cc1C(=O)Nc1nc2ccc(F)cc2s1` gave FLuc SDR -ATP 15.6%, FLuc SDR ATP 10.7% and FLuc inh-2 -8.4%.

Source: PubChem (National Center for Advancing Translational Sciences (NCATS))
